# In the antibiotic and cytotoxicity screens of Wong et al. (2023):
# Hit rate of the full screen: of about 39,000 compounds, about 3,300 (8.5%) were called active. The list comes from a sample in which actives are over-represented; it also holds similar structures and randomly drawn compounds.
# Test system: HepG2
# Assay: cytotoxicity call (relative viability < 0.9)
# Details: 10 µM
row,SMILES,cytotoxicity call
1,O=C(CCCCCCC(=O)Nc1ccccc1O)N/N=C/c1ccc(N(c2ccccc2)c2ccccc2)cc1,active
2,O=C(NC1CC1)[C@@H]1c2ccccc2C(=O)N(Cc2cc(C(F)(F)F)cc(C(F)(F)F)c2)[C@H]1c1ccc(CO)cc1,inactive
3,C[C@@H]1CN([C@@H](C)CO)C(=O)Cc2cc(NC(=O)CCC(F)(F)F)ccc2O[C@@H]1CN(C)S(=O)(=O)c1cccs1,inactive
4,COc1ccc2c3c(n(c2c1)C)[C@H](CO)N(C[C@]13CCN(CC1)C(=O)Nc1ccc(cc1F)F)C(=O)Nc1ccc(cc1)F,inactive
5,C[C@H]1CCCCO[C@@H](CN(C)Cc2ccc3c(c2)OCO3)[C@@H](C)CN([C@@H](C)CO)C(=O)c2cc(NC(=O)Nc3ccc4c(c3)OCO4)ccc2O1,inactive
6,CC1CC(OC(=O)C(O)c2ccccc2)CC(C)(C)C1 (configuration not stated),inactive
7,C[C@@H]1CN([C@@H](C)CO)C(=O)Cc2cc(NC(=O)Nc3ccc(C(F)(F)F)cc3)ccc2O[C@@H]1CN(C)Cc1ccc(Cl)c(Cl)c1,active
8,C[C@H]1CCCCO[C@H](CN(C)Cc2ccc(C(F)(F)F)cc2)[C@@H](C)CN([C@@H](C)CO)C(=O)c2cc(NC(=O)Nc3ccc(C(F)(F)F)cc3)ccc2O1,active
9,COc1ccc(CCNC(=O)[C@@]2(Sc3ccc(C)cc3)CC(=O)N(Cc3cc(C(F)(F)F)cc(C(F)(F)F)c3)[C@@H]2c2ccc(CO)cc2I)cc1,inactive
10,C[C@@H]1CCCCO[C@@H](CN(C)S(C)(=O)=O)[C@@H](C)CN([C@@H](C)CO)C(=O)c2cc(NS(=O)(=O)c3ccc(F)cc3)ccc2O1,inactive
11,COCC(=O)N(C)C[C@@H]1Oc2cc(C#Cc3ccccc3)ccc2S(=O)(=O)N([C@@H](C)CO)C[C@H]1C,inactive
12,COc1ccc2nc(Cl)sc2c1,inactive
13,CNC(=O)C[C@H]1C[C@@H]2CN(S(=O)(=O)c3cccnc3)C[C@@H]2O1,inactive
14,C[C@H](CO)N1C[C@H](C)[C@H](CN(C)C(=O)Nc2ccc(F)cc2)OCCCC[C@H](C)Oc2ccc(NS(=O)(=O)c3ccc(Cl)cc3)cc2C1=O,active
15,COCC(=O)Nc1ccc2c(c1)OC[C@@H](C)N(Cc1ccccc1F)C[C@H](C)[C@H](OC)CN(C)C2=O,inactive
16,C[C@@H]1CN([C@@H](C)CO)C(=O)c2cc(NC(=O)Nc3ccccc3)ccc2O[C@@H](C)CCCCO[C@@H]1CN(C)Cc1ccc(C(F)(F)F)cc1,active
17,C[C@H]1CN([C@@H](C)CO)C(=O)c2cc(NS(=O)(=O)c3cn(C)cn3)ccc2O[C@@H]1CN(C)S(=O)(=O)c1ccccc1,inactive
18,C[C@H]1CCCCO[C@H](CN(C)Cc2ccc(C(=O)O)cc2)[C@@H](C)CN([C@@H](C)CO)C(=O)c2cc(NS(=O)(=O)c3ccccc3)ccc2O1,inactive
19,C[C@H](CO)N1C[C@H](C)[C@H](CN(C)Cc2ccc(C(=O)Nc3ccccc3N)cc2)Oc2ccc(NC(=O)NC3CCCCC3)cc2CC1=O,inactive
20,C[C@@H]1CN([C@@H](C)CO)C(=O)c2cc(NC(=O)CCC(F)(F)F)ccc2O[C@@H](C)CCCCO[C@H]1CN(C)Cc1ccc(C(=O)O)cc1,inactive
21,C[C@H](CO)N1C[C@H](C)[C@@H](CN(C)S(=O)(=O)c2ccc(F)cc2)OCCCC[C@H](C)Oc2ccc(NC(=O)C3CCCCC3)cc2C1=O,inactive
22,C[C@@H]1CCCCO[C@H](CN(C)C(=O)C2CCCCC2)[C@H](C)CN([C@@H](C)CO)C(=O)c2cc(NS(=O)(=O)c3ccc(Cl)cc3)ccc2O1,inactive
23,Cc1noc(C)c1NC(=O)N(C)C[C@@H]1Oc2c(NC(=O)C3CC3)cccc2C(=O)N([C@H](C)CO)C[C@@H]1C,inactive
24,C[C@H]1CN([C@@H](C)CO)C(=O)c2c(c3ccccc3n2C)-c2ccccc2CO[C@@H]1CN(C)C(=O)c1ccc(F)cc1,inactive
25,NC(=O)CC[C@@H](N)C(=O)O,inactive
26,C=CC[C@@H](CC(=O)N[C@@H](CO)Cc1ccccc1)C(=O)NCCOC(=O)[C@H](CC=C)CC(=O)OC(C)(C)C,inactive
27,Cc1ccc(S(=O)(=O)Nc2ccc3c(c2)C(=O)N([C@H](C)CO)C[C@@H](C)[C@@H](CN(C)S(=O)(=O)c2ccc(Cl)cc2)OCCCC[C@@H](C)O3)cc1,inactive

row,SMILES,cytotoxicity call
1,Cc1noc(C)c1NC(=O)Nc1ccc2c(c1)C(=O)N([C@H](C)CO)C[C@H](C)[C@H](CN(C)Cc1ccccc1)OCCCC[C@H](C)O2,inactive
2,C[C@H]1CN([C@@H](C)CO)C(=O)c2cc(NC(=O)Cc3cn(C)c4ccccc34)ccc2O[C@@H]1CN(C)C(=O)Nc1ccc(C(F)(F)F)cc1,active
3,N=C(N)NCCNS(=O)(=O)c1cccc2cnccc12,active
4,Cc1ccc(S(=O)(=O)N(C)C[C@@H]2OCCCC[C@H](C)Oc3ccc(NC(=O)Nc4ccc(F)cc4)cc3C(=O)N([C@@H](C)CO)C[C@H]2C)cc1,inactive
5,O=C1C(O)=C(O)C(=O)C(O)=C1O,active
6,O=c1oc2ccccc2c(O)c1Cc1c(O)c2ccccc2oc1=O,inactive
7,C[C@H]1CCCCO[C@H](CN(C)Cc2ccc(Cl)c(Cl)c2)[C@@H](C)CN([C@@H](C)CO)C(=O)c2cc(NS(=O)(=O)c3ccccc3)ccc2O1,active
8,C[C@H](CO)N1C[C@H](C)[C@@H](CN(C)S(=O)(=O)c2cn(C)cn2)OCCCC[C@H](C)Oc2ccc(NS(C)(=O)=O)cc2C1=O,inactive
9,C[C@@H]1CCCCO[C@@H](CN(C)Cc2ccc(C(=O)O)cc2)[C@H](C)CN([C@H](C)CO)C(=O)c2cc(NS(=O)(=O)c3cccs3)ccc2O1,inactive
10,COc1ccc(CN(C)C[C@@H]2OCCCC[C@H](C)Oc3ccc(NC(=O)NC4CCCCC4)cc3C(=O)N([C@H](C)CO)C[C@@H]2C)cc1,inactive
11,COc1ccc(NC(=O)Nc2ccc3c(c2)C(=O)N([C@H](C)CO)C[C@H](C)[C@@H](CN(C)Cc2ccc(C(F)(F)F)cc2)OCCCC[C@@H](C)O3)cc1,inactive
12,C[C@H]1CN([C@@H](C)CO)C(=O)c2cc(NC(=O)Cn3cnnn3)ccc2O[C@@H]1CN(C)S(=O)(=O)c1ccccc1,inactive
13,C[C@H](CO)N1C[C@H](C)[C@@H](CN(C)C(=O)NC2CCCCC2)OCCCC[C@H](C)Oc2ccc(NC(=O)Nc3ccc(C(F)(F)F)cc3)cc2C1=O,inactive
14,Cc1noc(C)c1S(=O)(=O)Nc1cccc2c1O[C@H](CN(C)C(=O)NC(C)C)[C@H](C)CN([C@@H](C)CO)C2=O,inactive
15,Cc1ccc(S(=O)(=O)N(C)C[C@@H]2Oc3ccc(NC(=O)Cn4cnnn4)cc3C(=O)N([C@@H](C)CO)C[C@@H]2C)cc1,inactive
16,C[C@@H]1CN([C@@H](C)CO)C(=O)c2cccc(NS(=O)(=O)c3ccc(F)cc3)c2O[C@@H]1CN(C)Cc1ccc(-c2ccccc2)cc1,active
17,O=C1[N-]C(=O)C(c2ccccc2)(c2ccccc2)N1.[Na+],inactive
18,COc1ccc(S(=O)(=O)N(C)C[C@@H]2Oc3ccc(NS(=O)(=O)c4cn(C)cn4)cc3C(=O)N([C@H](C)CO)C[C@@H]2C)cc1,inactive
19,C[C@@H]1CN([C@@H](C)CO)C(=O)c2cc(NS(=O)(=O)c3ccc(Cl)cc3)ccc2O[C@@H](C)CCCCO[C@@H]1CN(C)C(=O)Cc1ccccc1,inactive
20,C[C@@H]1CN([C@H](C)CO)C(=O)Cc2cc(NC(=O)Nc3ccc(F)cc3)ccc2O[C@H]1CN(C)Cc1ccc(-c2ccccc2)cc1,active
21,C[C@@H]1CN([C@@H](C)CO)C(=O)c2cccc(NC(=O)c3nc4ccccc4s3)c2O[C@@H]1CN(C)Cc1ccc(Oc2ccccc2)cc1,inactive
22,C[C@H]1CN([C@@H](C)CO)C(=O)c2cccc(NC(=O)Nc3ccccc3)c2O[C@@H]1CN(C)Cc1ccc(-c2ccccc2)cc1,inactive
23,C[C@@H]1CN([C@@H](C)CO)C(=O)c2cc(NS(=O)(=O)c3cccs3)ccc2O[C@@H]1CN(C)S(=O)(=O)c1cccs1,inactive
24,[O-][NH2+][O-],inactive
25,COc1nc2ccc(Br)cc2cc1[C@@H](c1ccccc1)[C@@](O)(CCN(C)C)c1cccc2ccccc12,inactive
26,NC1=NCCN1CC(=O)O,active
